ROMK mod – modulates human ROMK potassium channel activity; Tet-inducible ROMK, thallium flux fluorescence; actives lie on both sides; AID 1918; B-score at 10 µM; 130,000 compounds, 2% hits;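 active means signal ratio slope over the read window, or its plate-corrected B-score, at least 3 SD from the plate mean, either direction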;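 further: B-score of the F/F0 ratio slope over 7 to 12 s after thallium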
Target sequence (P48048 whole entry, looked up): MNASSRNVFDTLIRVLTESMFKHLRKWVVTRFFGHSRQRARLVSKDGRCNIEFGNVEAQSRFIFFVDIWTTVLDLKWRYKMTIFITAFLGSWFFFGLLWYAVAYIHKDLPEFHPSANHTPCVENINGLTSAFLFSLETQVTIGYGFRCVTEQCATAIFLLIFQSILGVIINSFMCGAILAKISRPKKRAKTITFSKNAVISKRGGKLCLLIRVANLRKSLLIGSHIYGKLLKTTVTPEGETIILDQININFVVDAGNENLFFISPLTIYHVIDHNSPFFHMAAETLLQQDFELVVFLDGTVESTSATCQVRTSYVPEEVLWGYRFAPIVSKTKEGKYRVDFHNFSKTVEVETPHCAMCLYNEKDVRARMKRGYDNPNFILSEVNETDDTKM
Calpain2 inh – inhibitors of pig calpain II | AID 1236 | 220,000 compounds, 0.37% hits | purified calpain II, fluorogenic peptide substrate, 30 min | inhibition, % at 16 µM;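 active means inhibition above about 50%, limit read from the data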
WT yeast gro inh – growth inhibition of WT yeast, mitochondrial fusion screen | inhibition, % at 10 µM | mitochondrial fusion phenotypic screen, WT strain | 190,000 compounds, 2.1% hits | AID 1362; in the data active means inhibition above about 58%; tested in S. cerevisiae
Cl transport mod – KCC2 (human) Cl- transport modulation. KCC2 cells, thallium flux FluoZin-2 fluorescence. 190,000 compounds, 2.2% hits. AID 1456. B-score of Tl+ flux slope (higher = more flux/activation; lower = inhibition) at 10 µM;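 active means thallium flux slope and its plate-corrected score both differing from the plate sample mean at a set confidence after two filtering rounds, in either direction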;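 further: slope of fluorescence scaled to starting intensity during 10 to 20 s after thallium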
Lmaj promast – inhibitors of Leishmania major promastigote growth. Leishmania major promastigotes, resazurin fluorescence viability. inhibition, % at 10 µM. 200,000 compounds, 9% hits. AID 1063; in the data active means inhibition above about 50%;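 further: promastigotes grown with compound for 44 hours at 28 °C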
* = called active by the depositor; i = inactive; . = no result given. Shown are actives, neighbours in structure and some others; about 12% of the full set was active somewhere.

SMILES	ROMK mod	Calpain2 inh	WT yeast gro inh	Cl transport mod	Lmaj promast
C=C(C)Cn1c(C)cc(C)c(S(=O)(=O)c2ccc(C)cc2)c1=O	-0.466	29.6	31.1	-1.37	67.7*
O=c1c2ccccc2oc2nc(-c3cccs3)n(CCc3ccccc3)c(=O)c12	.	12.9	-1.8	-0.0325	-1.0
CN(C1CCCCC1)S(=O)(=O)c1ccc(NC(=O)c2ccc(Br)o2)cc1	-0.409	-6.5	15.6	-0.684	57.0*
Cc1ccc(NC(=O)Cc2nc(CSc3nnc(-c4ccc5c(c4)OCO5)o3)cs2)cc1	.	-125.1	15.9	.	87.0*
Cn1nnnc1SCC(=O)N(C1CCCCC1)C1CCS(=O)(=O)C1 (configuration not stated)	1.01	-5.6	-5.9	-2.5	-8.2
Cc1cccn2c(=O)c(/C=C(\C#N)C(N)=O)c(N3CCN(Cc4ccc5c(c4)OCO5)CC3)nc12	.	-10.0	-22.9	-2.8	65.0*
CCOC(=O)/C(C#N)=C/c1c(N2CCN(Cc3ccc4c(c3)OCO4)CC2)nc2c(C)cccn2c1=O	.	-20.7	.	0.176	.
O=C(OCC(=O)c1ccc(Cl)s1)c1ccc2ccccc2n1	0.181	5.0	11.9	-1.14	-4.2
CCC1=Nc2cc(C(=O)NCc3ccco3)ccc2Sc2ccccc21	0.629	-17.5	18.9	-1.88	69.9*
O=C(Nc1nc(-c2ccco2)c(-c2ccco2)s1)C1CCC1	0.0182	-4.3	52.4	-0.259	85.6*
O=C(Nc1ccc(CN2CCOCC2)cc1)c1ccccc1F	-0.0606	-3.9	10.5	.	5.0
CCOc1ccc(C2OC(=O)Cc3cc(OC)c(OC)cc32)cc1 (configuration not stated)	.	-35.7	8.4	-1.31	-4.8
CCn1nc(C)c(CN2CCCC(C(=O)c3cccc(OC(C)C)c3)C2)c1C (configuration not stated)	-1.6	-37.8	3.0	0.51	86.2*
C=CCNc1nc(-c2ccccn2)nnc1-c1ccccc1	0.697	12.9	51.5	.	99.7*
CN(Cc1ccccc1)S(=O)(=O)c1ccc2[nH]cc(C(=O)NCC3CCCO3)c(=O)c2c1 (configuration not stated)	.	-59.5	-13.1	-0.276	98.6*
COc1cc(C2CC(c3cccnc3)=NN2c2ccc(F)cc2)cc(OC)c1OC (configuration not stated)	0.252	-149.3	-2.7	0.0718	16.3
CCOC(=O)C1=CN(CC2CCCO2)C=C(C(=O)OCC)C1c1ccccc1C(F)(F)F (configuration not stated)	1.42	i	10.1	-1.6	-0.1
Cn1cc(C(=O)c2ccc(Cl)cc2Cl)cc1C(=O)N/N=C(\N)COc1ccc(Cl)cc1Cl	0.42	-66.3	-4.8	.	100.0*
Clc1ccc(CN(CC2CCCO2)C(c2cccs2)c2nnnn2C2CCCC2)cc1 (configuration not stated)	.	-1.3	10.8	-1.28	54.7*
OCCNCc1cc(Br)ccc1OCc1ccccc1	.	-3.6	3.0	-0.351	4.1
COc1ccc(/C=N/NC(N)=S)cc1OC(=O)c1ccccc1	.	-21.1	34.0	-1.53	78.6*
Cc1ccc2nc(N(CCN(C)C)C(=O)/C=C/c3cccs3)sc2c1	.	-0.9	29.7	0.313	83.3*
COc1ccc(NC(=O)Cc2ccccc2)cn1	-0.0392	-16.9	-6.2	-0.495	-3.0
COc1c(C)cc(C(=O)C2CCCN(C(=O)c3ccc4cc[nH]c4c3)C2)cc1C (configuration not stated)	0.0899	-4.8	5.1	.	64.6*
CCOC(=O)Oc1ccc2oc(C)c(C(=O)OCCOC)c2c1	0.981	19.4	9.0	0.0987	-8.4
SMILES	ROMK mod	Calpain2 inh	WT yeast gro inh	Cl transport mod	Lmaj promast
COc1ccc(NS(=O)(=O)c2cc(NC(=O)c3cccc(OCc4c(C)noc4C)c3)ccc2OC)cc1	-0.153	-98.5	-15.4	-1.9	97.9*
CC(=O)c1ccc(NC(=O)CSc2nccn2CCc2ccccc2)cc1	-1.62	24.9	-0.4	.	-3.0
CSCCC(NS(=O)(=O)c1ccc2[nH]c(=O)c(=O)[nH]c2c1)C(=O)O (configuration not stated)	1.56	-40.5	-14.1	0.724	-5.4
CCOC(=O)C[N+](C)(C)CCOC1CC2CCC1(C)C2(C)C (configuration not stated)	-0.421	-8.7	1.9	0.0219	-6.3
COc1cc2c(cc1OC)-c1nnc(-c3ccco3)n1C1(CCCC1)C2	-0.908	-48.2	3.4	-0.00896	57.5*
Cc1cc(C)c(NC(=O)/C(=C/c2ccco2)c2ccccc2)c(C)c1	-0.224	-3.2	6.8	-2.32	59.2*
COc1ccc(N2CCCC2=N)c(OC)c1	.	-5.7	.	0.495	.
O=C(Nc1cccnc1)c1ccc(S(=O)(=O)c2ccccc2)cc1	0.0117	-13.5	-5.9	-1.8	10.0
COc1ccc(/C=C2\NC(=O)C(C=NCc3ccccc3)=C2O)cc1	.	-12.8	-2.6	0.181	57.9*
C#CCN(C)CCCOc1ccc(Cl)cc1Cl	.	21.0	1.0	-0.207	-2.7
COc1ccc(Nc2oc(COc3ccccc3F)nc2C#N)cc1	.	-82.7	-0.2	.	16.9
Cc1nc(Cl)nc(N(C)c2ccccc2)c1[N+](=O)[O-]	.	16.2	.	-1.61	.
Cc1cccc(C(=O)Oc2ccc(/C=N/NC(=O)Cc3ccc([N+](=O)[O-])cc3)cc2)c1	.	26.4	6.0	1.26	50.4*
CN(Cc1ccc(-n2cccn2)cc1)C(=O)c1cnn2c1NC(c1ccco1)CC2C(F)(F)F (configuration not stated)	.	-8.5	-8.1	-1.73	33.3
CC1(C)CC(n2c(NCCO)nc3c(c2=O)C2(CCCC2)Cc2ccccc2-3)CCO1 (configuration not stated)	-2.74	.	20.4	0.79	99.8*
O=C(c1ccc(CN2CCc3ccccc3C2)cc1)N1CCCCC1	.	-25.9	12.2	-0.893	63.5*
CCOC(=O)c1c(NC(=O)CSc2ncnc3ccccc23)sc(C(C)=O)c1C	-1.98	-7.7	-0.1	-1.08	79.8*
C=CCNC(=O)c1onc(CSc2ccccc2CC)c1C(=O)O	.	4.5	-1.9	0.974	-4.8
CCOC(=O)c1sc(NC(C)=O)cc1C	.	9.8	11.9	0.399	-2.9
COc1ccc(C(=O)c2c(C)c3ccccc3n2CC(O)CNC(C)C)cc1 (configuration not stated)	-1.05	-5.9	-4.8	-0.297	96.7*
O=C(Nc1ccccc1)Nc1ccccc1NS(=O)(=O)c1cccs1	-0.218	3.6	-3.4	-0.485	3.9
COc1cc(Cn2c(C(=O)O)cc3sccc32)cc(OC)c1OC	.	-50.3	-13.9	.	5.0
CC(=O)Oc1ccc(N(C(C)=O)S(=O)(=O)c2cccs2)cc1	0.113	22.2	66.2*	.	-6.7

Assay outcomes from PubChem BioAssay.
